Values joined by “and” are separate entries in the source; they are usually repeats but may differ in a detail not shown here. Equal entries are not always repeated. Results filed as inconclusive are left out. Active and inactive are the calls of the source. Unless noted, calls come from the whole dose curve; as a rule, active = well fitted curve in the direction sought with a large enough effect; inconclusive = small, poorly fitted or top-dose-only effect, or another doubt; inactive = no such curve, though single readings can be large; an effect the other way counts as inactive or inconclusive.

The nature of assay [1]: NS1 protein of Zika virus - qHTS assay to identify small molecule inhibitors in human HEK 293 cells (AID 1347053). Note: series mostly up to about 46 µM; nearly all actives have a fitted effect of over 55% in size. A digest of the protocol:
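HEK 293; 20 h pre-culture, 37 C/5% CO2; cpd 1 h pre-infection; ZIKV MR766, MOI = 0.5, 24 h, 37 C; TR-FRET NS1 readout (two anti-NS1 Abs); norm. to no-virus vs infected.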
(In qHTS, concentration-response curves come from the screen itself.)

The target of assay [2] is T1, Tyrosine-protein phosphatase non-receptor type substrate 1 (Homo sapiens) + Leukocyte surface antigen CD47 (Homo sapiens) (UniProt P78324+Q08722). Nature of the assay: CD47-SIRPalpha protein protein interaction - HTRF assay qHTS validation (AID 1347058; active = well fitted curve in the direction sought with a large enough effect in the signal ratio, not every such curve was filed as active; the % refers to the signal ratio;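 note: recombinant soluble extracellular CD47 with His tag and biotinylated SIRPalpha domains; series mostly up to about 38 µM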). The procedure, abridged:
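TR-FRET read (Ch1/Ch2 ratio) of soluble extracellular CD47 and Avi-biotinylated SIRPalpha domains in PBS pH 7.4 with 0.05% IGEPAL; 7-point compound titration. Sequential 30 min room-temperature steps; non-biotinylated SIRPalpha as control inhibitor.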
For orientation: Time-resolved FRET reads energy transfer from a long-lived donor to a nearby acceptor.

The target in assay [3] is T1, Tyrosine-protein phosphatase non-receptor type substrate 1 (Homo sapiens) + Leukocyte surface antigen CD47 (Homo sapiens). The assay can be described thus: CD47-SIRPalpha protein protein interaction - Alpha assay qHTS validation (AID 1347059).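 Note: bead proximity luminescence from CD47 binding SIRPalpha after compound preincubation with SIRPalpha.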 The procedure, abridged: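 Binding is measured by AlphaScreen proximity: Ni-NTA acceptor beads capture His-CD47, streptavidin donor beads capture biotin-SIRPalpha. Each of three additions (SIRPalpha with compound, CD47, beads) incubates 30 min at room temperature protected from light.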

Assay [4] concerns the target Parathyroid hormone/parathyroid hormone-related peptide receptor (Homo sapiens) (UniProt Q03431). The assay can be described thus: qHTS for PTHR1 Agonists: Optimization Screen against the NCGC LOPAC library (AID 1347079).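 Note: GloSensor cAMP luminescence in HEK-293 GP2 cells expressing human PTHR1 with IBMX.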 The procedure, abridged: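 Agonist readout: GloSensor cAMP luminescence, read after 15 min at room temperature. HEK-293-derived GP2 line carries PTHR1; compounds tested as a titration for 1 hr at 37C in presence of IBMX. M-PTH (1-15) served as control.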

Assay [5] is described as follows: qHTS of pediatric cancer cell lines to identify multiple opportunities for drug repurposing: Primary screen for TC32 cells (AID 1347089). Note: nearly all actives have a fitted effect of over 60% in size. A digest of the protocol:
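Luminescent CellTiter-Glo read-out of metabolically active TC32 cells after 48 h compound exposure. Primary: MIPE 11-point, 0.78 nM–46 µM; NPC 8-point, 0.59 nM–46 µM. Confirmatory: 11-point dilutions.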

Assay [6] in a line: qHTS of pediatric cancer cell lines to identify multiple opportunities for drug repurposing: Primary screen for DAOY cells (AID 1347090). Note: series mostly up to about 46 µM; nearly all actives have a fitted effect of over 55% in size. The procedure, abridged:
(§1)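 Cell viability, CellTiter-Glo luminescence; 500-1,000 cells/well, 8- or 11-point titration, 48 h compound exposure at 37 degrees C, 5% CO2. Controls: DMSO neutral, bortezomib 2.3 µM final as positive.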

The nature of assay [7]: qHTS of pediatric cancer cell lines to identify multiple opportunities for drug repurposing: Primary screen for SJ-GBM2 cells (AID 1347091). The procedure, abridged: as §1
Assay [8] is described as follows: qHTS of pediatric cancer cell lines to identify multiple opportunities for drug repurposing: Primary screen for A673 cells (AID 1347092). Note: nearly all actives have a fitted effect of over 45% in size. Note: potency is the fitted concentration of half-maximal effect. A digest of the protocol: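 A673 cells (500-1,000 cells/well in growth media) were pre-incubated 5 h at 37 degrees C, then exposed to compounds for 48 h. Viability was read as CellTiter-Glo luminescence; concentration-response curves came directly from the primary screen.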

Assay [9] is described as follows: qHTS of pediatric cancer cell lines to identify multiple opportunities for drug repurposing: Primary screen for NB-EBc1 cells (AID 1347095). The procedure, abridged:
(§2)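 500-1,000 cells/well; 5 h pre-incubation 37 °C/5% CO2; compound pinned; 48 h; CellTiter-Glo, 15 min RT; luminescence. MIPE 11-pt from 0.78 nM, NPC 8-pt from 0.59 nM final. Bortezomib 2.3 µM final as positive control.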

The nature of assay [10]: qHTS of pediatric cancer cell lines to identify multiple opportunities for drug repurposing: Primary screen for U-2 OS cells (AID 1347096). Note: nearly all actives have a fitted effect of over 50% in size. A digest of the protocol:
(§3)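 Cells (500-1,000/well) rested 5 h, then received compounds for 48 h; metabolically active cells were measured by CellTiter-Glo luminescence. Final concentrations spanned up to 46 µM (MIPE, 11-point) or 0.59 nM-46 µM (NPC, 8-point) in primary screens, 11-point in follow-ups.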

A short description of assay [11]: qHTS of pediatric cancer cell lines to identify multiple opportunities for drug repurposing: Primary screen for SK-N-SH cells (AID 1347098). Note: nearly all actives have a fitted effect of over 65% in size. A digest of the protocol:
as §3

The nature of assay [12]: qHTS of pediatric cancer cell lines to identify multiple opportunities for drug repurposing: Primary screen for NB1643 cells (AID 1347099). Note: nearly all actives have a fitted effect of over 50% in size. The procedure, abridged: as §2
The nature of assay [13]: qHTS of pediatric cancer cell lines to identify multiple opportunities for drug repurposing: Primary screen for LAN-5 cells (AID 1347100). The procedure, abridged: as §3
Assay [14] can be described thus: qHTS of pediatric cancer cell lines to identify multiple opportunities for drug repurposing: Primary screen for Rh18 cells (AID 1347102). Note: nearly all actives have a fitted effect of over 65% in size. A digest of the protocol:
as §3

The nature of assay [15]: qHTS of pediatric cancer cell lines to identify multiple opportunities for drug repurposing: Primary screen for OHS-50 cells (AID 1347103). Note: nearly all actives have a fitted effect of over 40% in size. The procedure, abridged:
as §3

The nature of assay [16]: qHTS of pediatric cancer cell lines to identify multiple opportunities for drug repurposing: Primary screen for SK-N-MC cells (AID 1347093). Note: potency is the fitted concentration of half-maximal effect. A digest of the protocol:
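Metabolically active cells were quantified by ATP-dependent luminescence (CellTiter-Glo, 15 min at room temperature) following 48 h treatment. Cells had been plated at 500-1,000 per well and settled for 5 h beforehand.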

Assay [17] is described as follows: qHTS of pediatric cancer cell lines to identify multiple opportunities for drug repurposing: Primary screen for BT-37 cells (AID 1347094). Note: series mostly up to about 57 µM. A digest of the protocol:
as §2

A short description of assay [18]: qHTS of pediatric cancer cell lines to identify multiple opportunities for drug repurposing: Primary screen for BT-12 cells (AID 1347101). Note: nearly all actives have a fitted effect of over 25% in size. A digest of the protocol:
as §3

In assay [19] the target is T1, Tyrosine-protein phosphatase non-receptor type substrate 1 (Homo sapiens) + Leukocyte surface antigen CD47 (Homo sapiens). The assay can be described thus: CD47-SIRPalpha protein protein interaction - LANCE assay qHTS validation (AID 1347057; active = well fitted curve in the direction sought with a large enough effect in the signal ratio, with a control signal flat, not every such curve was filed as active; the % refers to the signal ratio; note: series mostly up to about 38 µM). The procedure, abridged: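 First, His-tagged CD47 and Eu-labelled anti-His antibody met the compound for 30 min; next, site-specifically biotinylated SIRPalpha was added for 30 min; finally streptavidin-APC was added before reading the TR-FRET ratio.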

Assay [20] can be described thus: qHTS of pediatric cancer cell lines to identify multiple opportunities for drug repurposing: Primary screen for Saos-2 cells (AID 1347097). Note: nearly all actives have a fitted effect of over 40% in size. The procedure, abridged: as §2

Parathyroid hormone/parathyroid hormone-related peptide receptor (Homo sapiens), sequence (Q03431 whole entry, looked up): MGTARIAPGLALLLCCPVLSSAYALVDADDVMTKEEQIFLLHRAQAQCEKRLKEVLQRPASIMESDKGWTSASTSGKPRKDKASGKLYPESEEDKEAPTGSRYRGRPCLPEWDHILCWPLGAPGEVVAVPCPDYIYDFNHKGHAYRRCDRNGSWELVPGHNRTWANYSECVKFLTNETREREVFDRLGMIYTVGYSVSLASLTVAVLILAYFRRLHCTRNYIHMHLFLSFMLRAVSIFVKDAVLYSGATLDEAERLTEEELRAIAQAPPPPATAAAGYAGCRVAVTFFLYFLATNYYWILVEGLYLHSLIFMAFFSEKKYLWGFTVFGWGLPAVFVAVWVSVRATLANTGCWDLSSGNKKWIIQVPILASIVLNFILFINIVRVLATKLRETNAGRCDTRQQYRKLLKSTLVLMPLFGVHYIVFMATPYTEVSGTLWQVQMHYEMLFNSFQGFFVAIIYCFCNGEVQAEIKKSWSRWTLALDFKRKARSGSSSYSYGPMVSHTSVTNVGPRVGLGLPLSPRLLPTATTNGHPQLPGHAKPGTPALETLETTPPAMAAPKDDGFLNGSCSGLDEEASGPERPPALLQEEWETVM
T1 sequence (P78324 whole entry, looked up, the tested form may be a part): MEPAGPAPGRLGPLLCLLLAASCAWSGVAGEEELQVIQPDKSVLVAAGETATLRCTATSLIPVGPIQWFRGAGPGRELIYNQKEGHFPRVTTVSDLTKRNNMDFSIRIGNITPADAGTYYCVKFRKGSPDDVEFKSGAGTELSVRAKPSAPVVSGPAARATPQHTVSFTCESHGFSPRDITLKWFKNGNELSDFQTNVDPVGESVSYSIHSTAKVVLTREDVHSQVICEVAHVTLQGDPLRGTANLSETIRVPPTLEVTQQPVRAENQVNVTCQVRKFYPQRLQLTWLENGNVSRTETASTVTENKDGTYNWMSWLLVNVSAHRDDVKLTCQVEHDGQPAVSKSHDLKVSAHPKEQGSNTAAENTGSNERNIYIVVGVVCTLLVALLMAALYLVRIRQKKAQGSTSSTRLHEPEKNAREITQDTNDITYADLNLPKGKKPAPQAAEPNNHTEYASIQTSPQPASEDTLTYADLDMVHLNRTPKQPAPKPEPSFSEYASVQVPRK
T1 sequence (Q08722 whole entry, looked up, the tested form may be a part): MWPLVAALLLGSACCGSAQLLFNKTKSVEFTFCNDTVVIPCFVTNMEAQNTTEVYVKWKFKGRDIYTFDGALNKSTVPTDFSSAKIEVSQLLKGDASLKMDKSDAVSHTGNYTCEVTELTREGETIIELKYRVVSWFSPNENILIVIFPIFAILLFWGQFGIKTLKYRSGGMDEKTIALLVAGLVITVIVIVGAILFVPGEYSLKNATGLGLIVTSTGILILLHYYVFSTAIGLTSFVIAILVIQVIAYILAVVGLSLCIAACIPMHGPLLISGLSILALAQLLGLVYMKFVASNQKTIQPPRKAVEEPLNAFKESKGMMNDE

Take `C1COC(NC(C2CC2)C2CC2)=N1`: the Potency entry in [1], in [5], in assay [6], in assay [7], in assay [8] and in assay [9] was “inactive” throughout. Besides, the Potency entry in assay [10], in [11], in assay [12], in [13], in [14] and in assay [15] was “inactive” in each case. The outcome in assay [2], in [3] and in assay [4] was inactive.
Take `NCCc1ccc(O)c(O)c1`: the Potency result in assay [1], in assay [5], in assay [7], in [17], in [9] and in assay [10] was “inactive” each time. Moreover, the Potency result in [12], in assay [13], in assay [18], in assay [14] and in assay [15] was “inactive” each time. For the same molecule, the result in assay [2], in [3] and in assay [4] was inactive. In addition, the Potency in assay [8] is 23.5 µM (active) and 10.6 µM (active); in [16], 18.7 µM (active) and 7.5 µM (active).
`O=C(O)COCCN1CCN(C(c2ccccc2)c2ccc(Cl)cc2)CC1` (configuration not stated): the Potency result in assay [1], in [5], in assay [6], in assay [7], in assay [8] and in [16] was “inactive” throughout. In addition, the Potency entry in [17], in assay [9], in [10], in assay [11], in assay [12] and in [13] was “inactive” throughout. Besides, the Potency result in assay [18], in assay [14] and in assay [15] was “inactive” throughout. Moreover, the result in assay [19], in [2], in [3] and in assay [4] was inactive.
On to `O=C1CCc2cc(OCCCCc3nnnn3C3CCCCC3)ccc2N1`, for which the Potency result in assay [1], in assay [5], in [6], in assay [7], in assay [8] and in [9] was “inactive” in each case. Besides, the Potency result in assay [10], in assay [20], in assay [11], in assay [13], in [14] and in [15] was “inactive” in each case. The outcome in assay [2], in assay [3] and in [4] was inactive.
`O=C(O)CCc1ccc(NCc2cccc(Oc3ccccc3)c2)cc1`: the Potency entry in assay [1], in assay [5], in assay [6], in [7], in assay [8] and in assay [16] was “inactive” each time. In addition, the Potency result in [9], in assay [10], in assay [20], in [11], in assay [12] and in assay [13] was “inactive” each time. The Potency result in [14] and in assay [15] was “inactive” each time. Also, the result in [19], in assay [2] and in assay [3] was inactive.
For `Nc1ccc(S(=O)(=O)Nc2ccnn2-c2ccccc2)cc1`, the Potency entry in assay [1], in assay [5], in [6], in assay [7], in assay [8] and in [16] was “inactive” in each case. Besides, the Potency result in assay [9], in assay [10], in [11], in assay [12], in assay [13] and in assay [18] was “inactive” each time. Moreover, the Potency entry in [14] and in [15] was “inactive” each time. Moreover, the result in assay [2], in assay [3] and in assay [4] was inactive.
In the case of `Cc1ccccc1C(OCCN(C)C)c1ccccc1` (configuration not stated), the Potency entry in assay [1], in assay [5], in assay [6], in assay [7], in assay [8] and in assay [16] was “inactive” throughout. For the same molecule, the Potency entry in [9], in assay [10], in assay [20], in assay [12], in [13] and in assay [14] was “inactive” in each case. Besides, the outcome in assay [2], in [3] and in assay [4] was inactive.
With `Oc1ccc(C2CNCCc3c2cc(O)c(O)c3Cl)cc1` (configuration not stated), the Potency result in assay [1], in [5], in assay [6], in assay [7], in [8] and in assay [16] was “inactive” in each case. Also, the Potency result in assay [9], in assay [10], in [20], in assay [11], in assay [12] and in assay [13] was “inactive” throughout. Further, the Potency entry in assay [18], in assay [14] and in assay [15] was “inactive” throughout. In addition, the outcome in assay [2], in assay [3] and in assay [4] was inactive.

The values are drawn from PubChem BioAssay (NCATS).
